Source: PubChem BioAssay (National Center for Advancing Translational Sciences (NCATS))
D2 ag-1: D2 dopamine receptor (human) agonism; P14416; HEK293 T-REx D2 cells, calcium flux agonist mode; activation, % at 2 µM; actives 0.53% (n = 340,000);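 active = activation over 3 SD above normal in the single-dose calcium agonist read, cut at about 30% in these data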; also: 0% is about no effect
Target sequence (P14416 whole entry, looked up): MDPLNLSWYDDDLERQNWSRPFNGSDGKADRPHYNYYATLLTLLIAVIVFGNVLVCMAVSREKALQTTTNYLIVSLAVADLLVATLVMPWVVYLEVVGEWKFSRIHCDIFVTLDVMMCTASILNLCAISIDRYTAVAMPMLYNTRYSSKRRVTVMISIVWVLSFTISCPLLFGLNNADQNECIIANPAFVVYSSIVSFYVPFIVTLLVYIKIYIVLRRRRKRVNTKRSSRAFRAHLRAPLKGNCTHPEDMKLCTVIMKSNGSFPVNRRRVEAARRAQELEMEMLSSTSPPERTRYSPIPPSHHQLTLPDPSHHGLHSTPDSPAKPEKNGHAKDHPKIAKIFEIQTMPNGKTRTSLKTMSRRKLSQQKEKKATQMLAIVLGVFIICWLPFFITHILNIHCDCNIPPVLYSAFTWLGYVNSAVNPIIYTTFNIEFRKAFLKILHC
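Tetracycline-induced HEK293 T-REx cells with force-coupled D2 receptor, plated overnight at 30 C, loaded with no-wash calcium dye. After a 10 s baseline, compound was pin-added and calcium flux read kinetically for 180 s; calcium rises flagged agonists.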
D2 PAM-1: positive allosteric modulators of human D2 dopamine receptor; HEK293 T-REx D2, calcium flux, EC20 dopamine potentiation; potentiation, % at 10 µM; actives 0.34% (n = 340,000); AID 485347;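 active = potentiation over 3 SD above the plate norm, cut at about 30% in these data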; also: 0% is about no effect
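Using a no-wash calcium dye in inducible, force-coupled HEK293 Trex cells expressing D2, we tracked fluorescence each second for 180 s after compound, then for 180 s after EC20 dopamine to detect augmented signalling.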
D2 ag-2: activates the human D2 dopamine receptor; P14416; actives 0.084% (n = 360,000); DiscoveRx PathHunter D2 beta-arrestin, luminescence, 90 min; 100% = 57 uM dopamine signal; activation, % (concentration not given with the values); in the data active = activation above about 40%; inconclusive = between about 15% and that limit
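Agonist mode: compounds alone added to overnight-plated D2 PathHunter cells for 90 min at 37 C, with 57 uM final dopamine (EC100) defining full response. Beta-arrestin recruitment detected by chemiluminescent reagent, read after 1 h at ambient temperature.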
D2 PAM-2: human D2 receptor positive allosteric modulation; DiscoveRx D2 beta-arrestin cells, luminescence, 90 min; 100% = 57 uM dopamine signal; potentiation, % (no concentration beside the values); actives 0.23% (n = 360,000); in the data active = potentiation above about 50%; inconclusive = mostly about 30% to 49%
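D2 cells co-treated with compound plus 50 nM dopamine (EC20) for 90 min at 37 deg C to detect potentiation. Beta-arrestin recruitment was read as enzyme-fragment luminescence after 1 h at ambient temperature. Full response was set by 57 uM dopamine.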
D2 antag: D2 dopamine receptor (human) antagonism | HEK293 TREx D2 cells, calcium flux, dopamine EC80 | inhibition, % at 10 µM | actives 2% (n = 340,000); in the data active = inhibition above about 30%; inactive = below that, where a call was filed; also: 0% is about no effect
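Calcium mobilization kinetics were recorded at 1 s intervals in tetracycline-induced HEK293 T-REx D2 cells, first for 180 s after compound addition and then 180 s after EC80 dopamine.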
Starred values were filed as active, the others as inactive; ? = inconclusive; / = no result given. Sampled rows, rich in hits. Any-hit rate of the full collection: about 2.4%.

SMILES | D2 ag-1 | D2 PAM-1 | D2 ag-2 | D2 PAM-2 | D2 antag
COc1cc(C2C(C#N)=C(N)Oc3n[nH]c(-c4cccnc4)c32)ccc1OCC(N)=O (stereo not drawn) | 1 | -5 | -4 | -8 | 30*
Cc1ccc(N2CC(C(=O)N3CCC(C(=O)Nc4cccc(Br)c4)CC3)CC2=O)cc1 (stereo not drawn) | 0 | 4 | -2 | -15 | 39*
Cc1cc(C(=O)COC(=O)/C=C/c2ccc(F)cc2)c(C)n1C | 0 | 5 | -1 | -14 | 2
CC(=O)C(=Nc1ccccc1Cl)NNc1ccc(Cl)cc1 | 1 | 34* | ? | ? | 1
N#Cc1c(-c2ccco2)cc(-c2ccccn2)nc1N | 0 | 36* | 0 | -7 | -10
COc1ccc(S(=O)(=O)N(C)C)cc1NC(=O)Cc1cccs1 | -2 | -8 | -2 | -18 | 34*
CN(C)c1ccc(/C=C/C(=O)c2c(O)c3ccccc3oc2=O)cc1 | 39* | 4 | 4 | 2 | -2
CCCCOc1ccc(C(=O)N(C)CC(=O)Nc2ccc(C)cc2)cc1 | -1 | 0 | -2 | -12 | 55*
COc1ccc(NC(=O)C2CC(=O)N(Cc3ccc(C)cc3)C2)cc1S(=O)(=O)N1CCCCC1 (stereo not drawn) | 0 | -11 | -3 | -34 | 43*
COc1cc(CN(C)CCc2ccccc2)ccc1OCc1ccccc1 | 18 | -11 | 1 | -19 | 36*
CC(=O)c1cc(-c2ccccc2)n(CCC(=O)NCc2ccc(C)cc2)c1C | 0 | 3 | / | / | /
COc1ccccc1OCc1ccc(C(=O)N2CCN(C(=O)c3ccco3)CC2)cc1 | 0 | -6 | 2 | -8 | 35*
CC1=C(C)/C(=N\OS(=O)(=O)c2ccc(C)cc2)C=CC1=O | / | -2 | 48* | 67* | /
CCCCc1ccc(S(=O)(=O)NC(=O)C2(C)CCN2C(=O)C/C=C/c2ccccc2)cc1 (stereo not drawn) | / | / | -3 | 4 | /
COc1ccc(C)cc1NC(=O)c1ccc(CN2CCc3ccccc3C2)cc1 | 1 | -13 | -1 | -14 | 26
COc1ccc(CN2C3CCC2CC(NC(=O)c2cc(OC)c(OC)c(OC)c2)C3)cc1 (stereo not drawn) | / | -28 | -6 | -3 | /
COc1ccc(S(=O)(=O)N(CC(=O)Nc2ccc(C)cc2)c2ccc(C)cc2)cc1OC | 1 | -2 | / | / | /
O=C(CN1CCN(c2ccccn2)CC1)Nc1nc2ccccc2s1 | 0 | 10 | 6 | 6 | -8
CC(C)C(=O)N1CCC1(C)C(=O)Nc1nc2ccccc2[nH]1 (stereo not drawn) | / | / | -3 | 1 | /
COC(=O)c1sccc1NC(=O)c1ccc(C)s1 | -1 | 33* | -2 | -4 | 33*
CCOc1nc(C)ccc1-c1noc(-c2ccccn2)n1 | 2 | 12 | -1 | -20 | -8
O=C(NCCN1CCOCC1)C12CC3CC(C1)CC(c1ccccc1)(C3)C2 | 0 | 1 | 1 | -10 | 38*
CCOC(=O)c1c(C)[nH]c(C(=O)COC(=O)C2CC2)c1C | 0 | -8 | 0 | -3 | -9
CC(C)C(C(=O)Nc1ccccc1)N1C(=O)c2ccccc2C1=O (stereo not drawn) | 0 | -7 | -6 | -2 | -9
O=c1ccc(/C=C/c2ccccc2)nn1Cc1ccc(Cl)cc1Cl | 1 | 2 | -10 | -11 | -7
SMILES | D2 ag-1 | D2 PAM-1 | D2 ag-2 | D2 PAM-2 | D2 antag
O=C(CCCN1CCOCC1)c1ccc2c(c1)OCCO2 | 0 | 2 | 1 | -22 | -7
COc1ccc(C(=O)NC2CC3CCCC(C2)N3Cc2ccccc2)cc1OC (stereo not drawn) | 0 | -31 | -5 | -5 | 82*
CCOC(=O)c1c(C)oc2c1c(CN1CCN(C(=O)OCC)CC1)c(O)c1ccccc12 | 1 | -3 | ? | 75* | 5
Cc1oc(-c2ccc(F)cc2F)nc1CN1CCN(C(=O)c2ccco2)CC1 | / | / | 0 | -11 | /
CC(=O)N1CCN(c2ccccc2NC(=O)c2ccc3ccccc3c2)CC1 | 0 | 4 | -1 | 4 | 46*
COc1cc(OC)cc(C(=O)NC2CC3CCC(C2)N3Cc2ccco2)c1 (stereo not drawn) | 2 | -17 | -3 | -37 | 48*
COc1cc(C(=O)NCC(=O)N/N=C/c2ccc(-c3ccc([N+](=O)[O-])cc3)o2)cc(OC)c1OC | -1 | -4 | 5 | 4 | -16
CON/C=C(\C=Nc1ccccc1)c1ncc(C(F)(F)F)cc1Cl | 1 | 34* | -1 | -8 | -4
CC1CCN(CCOCCOc2ccc(Cl)cc2Br)CC1 | 0 | -21 | -2 | -31 | 69*
CC(C)(Cc1ccc(O)cc1)NC(=O)CC(=O)N=Nc1c(O)[nH]c2ccc(Br)cc12 | 31* | -16 | 2 | -11 | 3
N/C(=N\OC(=O)c1cccc(Br)c1)c1ccccc1 | -1 | -6 | 11 | ? | 7
CCc1ccccc1N(CC)C(=O)C(=O)Nc1ccc2nc3n(c(=O)c2c1)CCCCC3 | 1 | 2 | / | / | /
N#Cc1ccc(C(=O)N2CCCCC2c2cc(C(=O)Nc3ccc4c(c3)OCO4)no2)cc1 (stereo not drawn) | / | / | -3 | 2 | /
O=C(CSc1nc(-c2ccccc2)no1)N1CCCCC1 | 0 | -3 | / | / | /
Cc1ccc(O)c(NC(=O)CSc2n[nH]c(C)c2[N+](=O)[O-])c1 | / | / | 14 | 6 | /
Cc1cc(C)c(NC(=O)CCCn2c(=O)oc3ccccc32)c(C)c1 | 0 | 4 | -3 | -1 | 33*
COc1ccc(C2C(C(N)=O)=C(C)Nc3nc(CCCO)nn32)c(OC)c1 (stereo not drawn) | 0 | 3 | / | / | /
CCC(C)Sc1nc2c(c(=O)n1C)SC(C)C2 (stereo not drawn) | -1 | 52* | -1 | 1 | -4
Cc1ccc2oc(=O)cc(CN3CCN(C/C=C/c4ccccc4)CC3)c2c1 | -1 | -18 | -3 | -22 | 58*
Cc1ccc(C)c(NC(=O)Cn2cnc3nc4c(cc3c2=O)CCCC4)c1 | -1 | -12 | / | / | /
CCOC(=O)N1CCN(Cc2nc(N)nc(Nc3ccc(Cl)cc3)n2)CC1 | 8 | 1 | 4 | 4 | 9
CC1CCCCN1C(=O)C12CCC(C)(/C(=N/O)C1)C2(C)C (stereo not drawn) | 1 | 0 | -2 | 0 | 35*
CC(C)[C@@H](C(=O)N1CCN(Cc2ccc3c(c2)OCO3)CC1)n1nnc2ccccc2c1=O | / | / | 0 | 1 | /
Cc1cc(C)c(-c2csc(NC(=O)C3=COCCO3)n2)cc1C | -1 | 3 | -1 | -18 | 32*
CCN(c1ccc(C)cc1C)S(=O)(=O)c1nnc(NC(=O)c2ccc(F)cc2)s1 | 1 | 5 | / | / | /
